Rev-erbA mod: modulators of human Rev-erb alpha DNA binding; P20393; Rev-erbα–FITC-DNA binding, fluorescence polarization, 90 min; activity, % at 10 µM; actives 0.79% (n = 370,000); AID 1259318;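 active = activity above about 14%, limit read from the data; passing the limit was not always enough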;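 also: 0% = DMSO wells with 35 nM protein and 100% = DMSO wells with 750 nM protein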
hcDAF12 agonist: activates DAF-12 receptor from parasite H. contortus. activation, % at 6.8 µM. AID 652067. HEK293 hcDAF-12 lit1-tk-luc reporter, luminescence; 0% DMSO, 100% Δ7-dafachronic acid. actives 1.4% (n = 370,000);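 active = activation above the mean of all tested compounds plus 3 SD, cut at about 5.5% in these data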;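 also: 100% = response to 3 µM Δ7-dafachronic acid high control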
ssDAF12 agonist: S. stercoralis DAF-12 activation, primary screen. actives 1% (n = 370,000). HEK293 ssDAF-12/GRIP1 lit1-tk-luc reporter, luminescence; % of 3 µM dafachronic acid response. activation, % at 6.8 µM. AID 652126;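 active = activation above the mean over all tested compounds plus 3 SD, cut at about 0.9% in these data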;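 also: 0% = DMSO-only wells and 100% = 3 µM delta7-dafachronic acid wells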
DAX1 inh-1: inhibits human nuclear receptor DAX1. P51843. HEK293 Gal4-DAX1 luciferase reporter, luminescence. inhibition, % at 6.75 µM. actives 0.99% (n = 340,000);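 active = inhibition above the mean over all tested compounds plus 3 SD, cut at about 4.2% in these data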;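 also: 0% = DAX1-transfected cells with DMSO and 100% = empty-vector control cells with DMSO; inhibition shows as a rise in luminescence from relieved DAX1 repression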
Target sequence (P51843 207-470 limits assumed): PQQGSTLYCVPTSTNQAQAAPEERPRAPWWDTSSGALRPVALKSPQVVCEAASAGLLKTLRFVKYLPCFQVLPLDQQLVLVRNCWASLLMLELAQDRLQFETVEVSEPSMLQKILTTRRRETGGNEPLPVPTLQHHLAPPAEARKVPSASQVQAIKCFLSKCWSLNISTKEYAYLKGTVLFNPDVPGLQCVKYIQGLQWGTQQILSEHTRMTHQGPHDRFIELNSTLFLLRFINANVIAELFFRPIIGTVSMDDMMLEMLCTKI
hgDAF12 agonist: agonists of H. glycines DAF-12 nuclear receptor; actives 1.8% (n = 370,000); activation, % at 6.8 µM; AID 687014; HEK293 GAL4-hgDAF12 UAS-luciferase reporter, agonist luminescence; normalized to butyrate control;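 active = activation above a cutoff set at the mean of all screened compounds plus 3 SD, cut at about 10% in these data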;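 also: 0% = DMSO wells and 100% = sodium butyrate wells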
DAX1 inh-2: DAX1 (NR0B1) inhibition, primary screen; HEK293T StAR-luciferase reporter, SF-1/DAX-1 repression relief; inhibition, % at 6.8 µM; actives 1.1% (n = 370,000); AID 652010;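 active = inhibition above the mean over all tested compounds plus 3 SD, cut at about 3.6% in these data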;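 also: 0% = DAX-1 cells with DMSO and 100% = cells lacking DAX-1 with DMSO; higher inhibition means more luminescence from relief of DAX-1 repression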
LXR ag: LXR-beta agonism as hcDAF-12 counter-screen | activation, % at 6.8 µM | HEK293 Gal4-LXR tk-luc reporter, luminescence, 24 h; normalized: DMSO 0%, positive control 100% | 3,400 tested, under 10 active | shares compounds with hcDAF12 agonist;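 active = mean percent activation of the reporter above a cutoff set as the average over tested compounds plus their standard deviation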
hcDAF12 conf: confirmation of H. contortus DAF-12 agonists; actives 61% (n = 3,400); activation, % at 6.8 µM; HEK293 hcDAF-12 lit1-tk-luc reporter, luminescence; % of Δ7-dafachronic acid response; shares compounds with hcDAF12 agonist;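 active = mean activation across triplicate tests above the threshold derived from the earlier primary screen, cut at about 5.5% in these data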;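 also: 0% = DMSO only wells and 100% = 3 µM Δ7-dafachronic acid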
hgDAF12 conf: confirmation of H. glycines DAF-12 agonists; HEK293 GAL4-hgDAF12 luciferase reporter, agonist mode; percent of butyrate response; actives 80% (n = 3,300); shares compounds with hgDAF12 agonist; AID 743050; activation, % at 6.8 µM;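 active = mean activation over triplicate wells above the hit cutoff derived from the earlier primary screen, cut at about 11% in these data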;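 also: 0% = DMSO low control and 100% = 2 mM sodium butyrate high control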
LXR ag 2: LXR-beta agonism as DAF-12 counter-screen | shares compounds with hgDAF12 agonist | HEK293 Gal4-LXR luciferase reporter, 24 h | activation, % at 6.8 µM | 3,300 tested, under 10 active;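 active = mean activation of the triplicate above a set limit carried over from the primary screen, none filed active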
* hit, by the source's call; / = no result shown. A selection: hits, their analogues and other compounds. The true share with any hit is near 4.8%.

SMILES | Rev-erbA mod | hcDAF12 agonist | ssDAF12 agonist | DAX1 inh-1 | hgDAF12 agonist | DAX1 inh-2 | LXR ag | hcDAF12 conf | hgDAF12 conf | LXR ag 2
O=C(OC12CCCN(C1)/C(=C/c1cccc(Cl)c1)C2)C1CCCC1 (stereo not drawn) | 3 | -1 | -1 | / | 2 | 1 | / | / | / | /
Cc1oc(-c2ccccc2)cc1C(=O)Nc1cccc(C(=O)O)c1 | -6 | 1 | -1 | 1 | 2 | 0 | / | / | / | /
COc1ccc(N2CCN(CCCNC(=O)CCc3cccc(Cl)c3)CC2)cc1 | -2 | 1 | -1 | / | 3 | 0 | / | / | / | /
Cc1ccnc(NC(=O)CCC(=O)N(CC(=O)NCCc2ccccc2)c2ccccc2F)c1 | -3 | -2 | -2 | -1 | 2 | 0 | / | / | / | /
CN(C)c1ccc(N=Nc2cccc3ccoc23)cc1 | 8 | 16* | 1.6* | 6.5* | 19* | 3 | 1 | 9.0* | 20* | 1
c1ccc(Nc2scc(-c3ccccc3)[n+]2Cc2ccco2)cc1 | -2 | 7.3* | 0 | 5.1* | 14* | 3 | 1 | 4 | 16* | 1
Oc1cccc2ccc(/C=C/c3cccs3)nc12 | -1 | 17* | 2.3* | 4 | 20* | 2 | 1 | 12* | 20* | 1
CC(C)CN1C(=O)C[C@]2(C(=O)N(C)c3ccc(NS(=O)(=O)C4CC4)cc32)C1c1ccccc1 (stereo partly drawn) | 7 | -1 | 0 | / | -1 | -1 | / | / | / | /
COc1cccc(-c2cc(C(=O)NC3CCCCC3)no2)c1 | -6 | 2 | -1 | 2 | 6 | 1 | / | / | / | /
Clc1cccc(-c2nc3c4ccccc4ccn3c2Cc2ccccc2)c1 | 0 | 5 | 1 | / | 2 | 0 | / | / | / | /
COC(=O)[C@]12C[C@H](CC(=O)N3CCC(c4ccccc4)CC3)C(=O)N(Cc3ccc(Cl)cc3Cl)C1=C[C@H](COCc1ccccc1)O[C@@H]2C | -2 | -2 | -1 | / | -3 | -1 | / | / | / | /
COc1ccccc1C(=O)NNC(=O)c1ccccc1F | 0 | 11* | 1.5* | 1 | 16* | 3 | 1 | 11* | 15* | 1
C#CCNC(=O)C[C@@H]1C(=O)N2CCCC3=C2[C@@]1(C(=O)OC)CCCC3 | -4 | -2 | -1 | / | 1 | 0 | / | / | / | /
CC(C)(C)c1cc[n+](/C(C(=S)Nc2ccccc2F)=C(/[O-])c2ccc3c(c2)OCCO3)cc1 | 2 | 6.8* | 0 | 2 | 14* | 1 | 0 | 7.3* | 6 | 0
Cc1nc2ccc(NC(=O)c3cc(Cl)ccn3)cc2s1 | 8 | 7.0* | 0 | 4 | 16* | 4 | 1 | 5.8* | 15* | 1
Fc1cccc(Cn2ccc3ccc(-c4ccc5ccn(Cc6cccc(F)c6)c5c4)cc32)c1 | 3 | -3 | 0 | / | 2 | 0 | / | / | / | /
COc1cccc(NC(=O)c2ccc3c(c2)OCO3)c1 | 2 | 7.1* | 2.8* | 0 | 14* | 3 | 1 | 8.2* | 17* | 1
COc1ccc2ccccc2c1C=NNC(=O)CN1CCN(Cc2ccccc2)CC1 | 0 | -1 | -2 | / | 4 | -1 | / | / | / | /
Cc1ccc(Nc2nc(N)c3ccccc3n2)cc1C | 4 | 6.6* | 0.9* | -2 | 16* | 3 | 2 | 8.0* | 21* | 1
COc1ccc(C(=O)N=c2nc3ccccn3s2)cc1 | 4 | 14* | 1.3* | -1 | 17* | 3 | 1 | 6.0* | 11* | 1
COP(N)(=O)C(CC(C)C)NC(=O)OCc1ccccc1 (stereo not drawn) | 5 | -1 | 0 | / | 1 | 0 | / | / | / | /

High-throughput results: PubChem, several laboratories
